Drawing on PubChem BioAssay (NCATS), this text covers max response for 34 compounds.

“And” between values parts separate entries of the source, which are not always exact repeats. Identical values can stand only once. Inconclusive results are not listed. Unmarked numbers belong to inactive results. Calls follow the shape of the dose curve; as a rule, active = well fitted curve in the direction sought with a large enough effect; inconclusive = small, poorly fitted or top-dose-only effect, or another doubt; inactive = no such curve, though single readings can be large or run the other way.
% is scaled to controls: 0 for no effect and ±100 for the full control effect.

The test can be described thus: qHTS Assay for Identifying Gametocytocidal Compounds (AID 743244).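 Also: actives lower the fluorescent signal which means gametocytes are killed.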 To be noted: P. falciparum 3D7 stage III-V gametocytes, alamarBlue, 72 h; max response: stronger effect = lower value. The gist of the method: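 Fluorescence at Ex 525/Em 598 nm, recorded 24 h after alamarBlue addition, reports residual metabolic activity of 3D7 gametocytes (stages III–V) following 72 h compound exposure at 37 °C, 5% CO2.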
As to `N[C@H](C(=O)O)c1ccc(O)cc1`, the max response was -1.91%.

Take `CCOc1ccc2ccccc2c1C(=O)N[C@@H]1C(=O)N2[C@@H]1SC(C)(C)[C@@H]2C(=O)O`: the max response is -1.05%.

As for `O=C1NC(=O)[C@@]2(CCOc3ccc(F)cc32)N1`, the max response is -2.96%.

Regarding `Cc1c(Cl)cccc1Nc1ccccc1C(=O)O`, the max response was -7.91%.

Regarding `Cc1cc(C(C#N)c2ccc(Cl)cc2)c(Cl)cc1NC(=O)c1cc(I)cc(I)c1O` (centres undefined), the max response is 0.496%.

Consider `O=C1O[C@H](CO)[C@@H](O)[C@H](O)[C@H]1O`, for which the max response was -3.17%.

`O=C1OC(OC(=O)c2cccnc2Nc2cccc(C(F)(F)F)c2)c2ccccc21` (centres undefined): the max response is 9.12%.

Regarding `COc1ccc2cc1Oc1cc3c(cc1OC)CC[N+](C)(C)[C@H]3Cc1ccc(cc1)Oc1c(OC)c(OC)cc3c1[C@@H](C2)[N+](C)(C)CC3`, the max response is -8.04%.

Consider `CC(=O)NC(Cc1ccccc1)C(=O)O` (centres undefined), for which the max response is -1.78%.

Consider `CN(N=O)C(=O)N[C@@H]1[C@@H](O)[C@H](O)[C@@H](CO)O[C@@H]1O`, for which the max response was 5.26%.

For the compound `C[C@]12CC[C@@H]3c4ccc(O)cc4CC[C@H]3[C@@H]1CC[C@@H]2OC(=O)CCC1CCCC1`, the max response is -9.98% and 14%.

`O=C(O)CC(O)C(=O)O` (centres undefined): the max response was -0.517%.

For the compound `COc1ccc2c(c1)C(=O)N(CCc1ccc(S(=O)(=O)NC(=O)NC3CCCCC3)cc1)C(=O)C2(C)C`, the max response is 22.2%.

`NC1[C@H]2CN(c3nc4c(cc3F)c(=O)c(C(=O)O)cn4-c3ccc(F)cc3F)C[C@@H]12` (some centres undefined): the max response is -0.422%.

As for `C[C@H]1O[C@@H](n2cc(F)c(=O)[nH]c2=O)[C@H](O)[C@@H]1O`, the max response is 0.485%.

On to `Cc1ccc2nc(N)[nH]c(=O)c2c1Sc1ccncc1`, for which the max response was -4.42%.

Take `NS(=O)(=O)c1cc2c(cc1C(F)(F)F)NC(Cc1ccccc1)NS2(=O)=O` (centres undefined): the max response was 5.19%.

`CC(C)c1c(C(=O)Nc2ccccc2)c(-c2ccccc2)c(-c2ccc(F)cc2)n1CC[C@@H](O)C[C@@H](O)CC(=O)O`: the max response is -14.7%.

`O=C(O)[C@@H]1CSCN1`: the max response was -11.5%.

In the case of `O=c1cc[nH]c(=S)[nH]1`, the max response was 12.7%.

As for `O=C(O)[C@H](O)c1ccccc1`, the max response was 17.9%.

Take `OCC(O)CN1CCN(c2ccccc2)CC1` (centres undefined): the max response was -0.192%.

For the compound `CN1CCC[C@@H]1Cc1c[nH]c2ccc(CCS(=O)(=O)c3ccccc3)cc12`, the max response is -0.49%.

Consider `Cc1ccc(C(C)C)cc2c(C)ccc1-2`, for which the max response was 3.45%.

Turning to `C[C@@H](O)[C@H](N)C(=O)O`, the max response is 6.39%.

In the case of `NC(=O)NNc1ccccc1`, the max response is 5.12% and -3.42%.

Consider `COc1cc2[nH]c(=O)[nH]c(=O)c2cc1OC`, for which the max response was 5.15%.

With `CCCOC(=O)c1ccccc1`, the max response was -2.44%.

Consider `CCC(=O)c1ccc(O)cc1`, for which the max response was -0.113%.

Regarding `O=C(O)c1ccccn1`, the max response was -0.573%.

Regarding `CC1(C)CO[C@@H](CC(=O)O)CN1`, the max response was 28.1%.

`CCOC(CN1CCN(CC(C)C(=O)c2ccccc2)CC1)c1ccccc1` (centres undefined): the max response was 18.2%.

With `O=C(O)CN1C(=O)c2cccc3cccc(c23)C1=O`, the max response is 0.25%.

Regarding `C[C@H]1O[C@H](O[C@H]2[C@H](O)[C@@H](O)[C@@H](O[C@H]3[C@H](O)[C@@H](O)[C@H](O)O[C@@H]3CO)O[C@@H]2CO)[C@H](O)[C@@H](O)[C@@H]1N[C@H]1C=C(CO)[C@@H](O)[C@H](O)[C@H]1O`, the max response is 2.05%.
